The nature of assay [1]: qHTS RealTime-Glo MT Cell Viability Assay in HepG2 cells - 40 hour (AID 1224870). Also: nearly all actives have a fitted effect of over 50% in size. In a few lines:
(§1)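 Real-time viability: cells seeded at 600 per well together with NanoLuc and cell-permeant prosubstrate, compounds added after 5 h incubation. Luminescence tracked at 0, 8, 16, 24, 32 and 40 h of exposure.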
(In general: Quantitative high-throughput screening tests each substance at several concentrations.)

Assay [2] is described as follows: A CellTox Green Cytotoxicity Assay to monitor cytotoxicity in HEK293 cells - 40 hour (AID 1224871). Also: nearly all actives have a fitted effect of over 45% in size. The method in brief: (§2)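 Read-out: fluorescence of a cell-impermeant cyanine dye staining DNA of dead cells, proportional to cytotoxicity. HEK293, 600 cells/well with reagent, compound (23 nL DMSO) added after 5 h; reads at 0, 8, 16, 24, 32, 40 h.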
Assay [3] is described as follows: qHTS RealTime-Glo MT Cell Viability Assay in HEK293 cells - 16 hour (AID 1224872). Also: top concentration of the series differs between compounds; nearly all actives have a fitted effect of over 50% in size. The method in brief: (§3)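 Assay medium contained NanoLuc luciferase plus cell-permeant prosubstrate, added with HEK293 cells at 600 cells/well. After 5 h at 37 C/5% CO2 compounds were added; plates stayed at 37 C for 40 h with serial luminescence reads.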
The nature of assay [4]: qHTS RealTime-Glo MT Cell Viability Assay in HepG2 cells - 8 hour (AID 1224873). Also: nearly all actives have a fitted effect of over 55% in size. In a few lines:
as §1

The nature of assay [5]: qHTS RealTime-Glo MT Cell Viability Assay in HEK293 cells - 40 hour (AID 1224874). Also: nearly all actives have a fitted effect of over 50% in size. The note with it: RealTime-Glo luminescence; max response: hits give low values. In a few lines:
(§4)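 Luminescence readout at each listed time point; HEK293, 600 cells/well, RealTime-Glo MT reagent added with cells; compounds pinned (23 nL in DMSO) after 5 h at 37 C; continuous culture at 37 C.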

Assay [6] can be described thus: A CellTox Green Cytotoxicity Assay to monitor cytotoxicity in HEK293 cells - 24 hour (AID 1224875). Also: series mostly up to about 77 µM; nearly all actives have a fitted effect of over 45% in size. In a few lines:
as §2

The nature of assay [7]: A CellTox Green Cytotoxicity Assay to monitor cytotoxicity in HepG2 cells - 16 hour (AID 1224876). Also: nearly all actives have a fitted effect of over 45% in size. The method in brief: (§5)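 HepG2, 600 cells/well premixed w/ CellTox Green; 5 h settle, 37 C/5% CO2; pintool cpd add (DMSO); 37 C, 40 h; fluorescence read at 0, 8, 16, 24, 32, 40 h.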
A short description of assay [8]: qHTS RealTime-Glo MT Cell Viability Assay in HepG2 cells - 32 hour (AID 1224877). Also: nearly all actives have a fitted effect of over 55% in size. The method in brief:
(§6)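 qHTS, HepG2, 600 cells/well, RealTime-Glo (NanoLuc + prosubstrate) added with cells; 5 h preincubation; DMSO compound addition; 37 C; luminescence at 0/8/16/24/32/40 h.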

A short description of assay [9]: A CellTox Green Cytotoxicity Assay to monitor cytotoxicity in HepG2 cells - 24 hour (AID 1224878). Also: nearly all actives have a fitted effect of over 45% in size. The method in brief: as §5
The nature of assay [10]: A CellTox Green Cytotoxicity Assay to monitor cytotoxicity in HepG2 cells - 40 hour (AID 1224879). Also: nearly all actives have a fitted effect of over 40% in size. In a few lines:
as §5

The nature of assay [11]: qHTS RealTime-Glo MT Cell Viability Assay in HEK293 cells - 0 hour (AID 1224880). The method in brief: as §4
The nature of assay [12]: A CellTox Green Cytotoxicity Assay to monitor cytotoxicity in HEK293 cells - 32 hour (AID 1224881). Also: nearly all actives have a fitted effect of over 40% in size. The method in brief: as §2
Assay [13] can be described thus: A CellTox Green Cytotoxicity Assay to monitor cytotoxicity in HepG2 cells - 32 hour (AID 1224883). Also: nearly all actives have a fitted effect of over 50% in size. The method in brief:
as §5

Assay [14] in a line: A CellTox Green Cytotoxicity Assay to monitor cytotoxicity in HEK293 cells - 8 hour (AID 1224884). Also: nearly all actives have a fitted effect of over 35% in size. In a few lines:
as §2

The nature of assay [15]: qHTS RealTime-Glo MT Cell Viability Assay in HEK293 cells - 24 hour (AID 1224886). In a few lines: as §3
Assay [16] in a line: qHTS RealTime-Glo MT Cell Viability Assay in HEK293 cells - 8 hour (AID 1224887). In a few lines:
as §4

Assay [17] in a line: A CellTox Green Cytotoxicity Assay to monitor cytotoxicity in HEK293 cells - 16 hour (AID 1224888). Also: nearly all actives have a fitted effect of over 35% in size. The method in brief:
as §2

Assay [18] in a line: A CellTox Green Cytotoxicity Assay to monitor cytotoxicity in HepG2 cells - 0 hour (AID 1224882). Also: nearly all actives have a fitted effect of over 35% in size. Also: potency is read from the fitted curve at half-maximal effect. In a few lines: as §5
Assay [19] can be described thus: qHTS RealTime-Glo MT Cell Viability Assay in HepG2 cells - 16 hour (AID 1224885). Also: nearly all actives have a fitted effect of over 50% in size. In a few lines:
as §6

Assay [20] can be described thus: qHTS RealTime-Glo MT Cell Viability Assay in HepG2 cells - 0 hour (AID 1224889). Also: nearly all actives have a fitted effect of over 50% in size. The method in brief:
as §6

The structures appear in SMILES notation. A number with no mark means an inactive call. Results filed as inconclusive are left out. The source made the active and inactive calls. Calls follow the shape of the dose curve; as a rule, active = well fitted curve in the direction sought with a large enough effect in the repeat runs; inconclusive = weak or mixed curves; inactive = no such curve, though single readings can be large; an effect the other way counts as inactive or inconclusive.
% is scaled to controls: 0 for no effect and ±100 for the full control effect.

Turning to `Nc1nc(F)nc2c1ncn2[C@@H]1O[C@H](CO)[C@@H](O)[C@@H]1O`, the Potency entry in assay [1], in [2], in assay [3], in assay [6], in assay [7] and in assay [8] was “inactive” throughout. For the same molecule, the Potency entry in [9], in [10], in assay [12], in [13], in assay [14] and in assay [15] was “inactive” each time. Besides, the Potency result in assay [16] and in [17] was “inactive” throughout. Moreover, the call in assay [4] and in assay [11] was inactive. For the same molecule, the max response in assay [5] is -1.6%.

For `NC(=O)c1ncn([C@@H]2O[C@H](CO)[C@@H](O)[C@H]2O)c1N`, the Potency result in assay [1], in [2], in [3], in assay [6], in assay [7] and in assay [9] was “inactive” in each case. Also, the Potency result in assay [10], in assay [12], in [13], in assay [14], in assay [15] and in [16] was “inactive” in each case. Further, in [20], the Potency result is “inactive”. The molecule was called inactive in assay [4], in assay [11] and in assay [19]. Further, the max response in assay [5] was -6.56%. The Potency in [18] is 10.7 µM (active).

With `Cn1ccc2cc3c(cc21)CCN3C(=O)Nc1cccnc1`, the activity change, negative = cytotoxic in assay [1] was -0.975% [at 15.8 µM]; in assay [8] it was -1.69% [at 15.8 µM]. The cytotoxicity increase in assay [2] is -10.7% [at 15.8 µM]; in assay [7], -8.93% [at 15.8 µM]; in [10], -12.1% [at 15.8 µM]; in assay [12], 1.72% [at 15.8 µM]; in assay [13] it was -9.84% [at 15.8 µM]; in [14] it was -5.84% [at 15.8 µM]. Further, the activity change, negative = cytotoxicity was -8.97% [at 15.8 µM] in assay [3]; -0.254% [at 15.8 µM] in assay [11]; -8.85% [at 15.8 µM] in assay [15]; -3.76% [at 15.8 µM] in [16]; -0.377% [at 15.8 µM] in assay [20]. For the same molecule, the viability change, negative = cytotoxic in assay [4] is -3.74% [at 15.8 µM]. In addition, the max response in assay [5] was -5.83%. Also, the activity change in assay [6] was -2.97% [at 15.8 µM, hits give high values]; in assay [17], -2.95% [at 15.8 µM, hits give high values]. For the same molecule, in assay [9], the cytotoxicity is -8.65% [at 15.8 µM].

As for `NC(=S)Nc1cccc2ccccc12`, the activity change, negative = cytotoxic in assay [1] was -4.8% [at 6.97 µM]; in assay [8] it was -0.0723% [at 6.97 µM]; in [19], -0.289% [at 6.97 µM]. The cytotoxicity increase is 0.339% [at 6.97 µM] in assay [2]; 1.42% [at 6.97 µM] in assay [7]; 2.43% [at 6.97 µM] in [10]; -1.04% [at 6.97 µM] in assay [12]; 0.974% [at 6.97 µM] in [13]; 15.1% [at 6.97 µM] in assay [14]. Moreover, the activity change, negative = cytotoxicity in assay [3] was 14.8% [at 6.97 µM]; in assay [15], 15.9% [at 6.97 µM]; in assay [16], 11.2% [at 6.97 µM]; in [20], 6.18% [at 6.97 µM]. Besides, in assay [4], the viability change, negative = cytotoxic is 2.4% [at 6.97 µM]. The max response in [5] was 16.5%. Moreover, the activity change was 0.127% [at 6.97 µM, hits give high values] in assay [6] and 0.057% [at 6.97 µM, hits give high values] in [17]. For the same molecule, the cytotoxicity in assay [9] was -1.06% [at 6.97 µM]; in assay [18], 5.93% [at 6.97 µM].

With `CCCOCC(C)OCC(C)O` (configuration not stated), the Potency entry in assay [1], in assay [2], in assay [3], in assay [6], in assay [7] and in assay [9] was “inactive” throughout. Besides, the Potency entry in assay [10], in [12], in [18], in assay [13], in assay [14] and in assay [15] was “inactive” in each case. Further, the Potency entry in [16] and in assay [17] was “inactive” throughout. Further, the call in assay [4], in [11] and in assay [19] was inactive. Moreover, the max response in [5] is 5.98%.

Regarding `CCCCCC[C@@H](CCC)C(=O)O`, the Potency entry in assay [1], in assay [2], in [3], in assay [6], in [7] and in assay [8] was “inactive” throughout. For the same molecule, the Potency entry in [9], in assay [10], in assay [12], in assay [18], in [13] and in assay [14] was “inactive” throughout. Further, the Potency entry in assay [15], in assay [16] and in assay [17] was “inactive” each time. Further, the molecule was called inactive in [4] and in assay [19]. For the same molecule, in assay [5], the max response was 13.8%.

For `COC(=O)CCCC(=O)O`, the Potency result in assay [1], in [2], in assay [3], in assay [6], in assay [7] and in assay [8] was “inactive” each time. Also, the Potency entry in assay [9], in assay [10], in assay [12], in assay [13], in assay [14] and in [15] was “inactive” in each case. The Potency result in assay [16], in assay [17] and in assay [20] was “inactive” each time. Further, the outcome in assay [4], in [11] and in [19] was inactive. For the same molecule, the max response in assay [5] is 10.9%.

The values are drawn from PubChem BioAssay (Tox21).
